Hit rate of the full screen: of about 360,000 compounds, about 9,100 (2.5%) were called active. Roughly 4% stayed inconclusive and do not appear here. Many of the other results were omitted from the sample, so actives are more common in it than they were. Values without a mark were called inactive. Rule as the data show it: active = max response below about -50%; inconclusive = no clear call, values can overlap the other calls; inactive = above that.
The compounds below were run against D(3) dopamine receptor (Homo sapiens) (UniProt P35462) (assay: qHTS of D3 Dopamine Receptor Antagonist: qHTS). Details: D3R cells, DiscoveRx beta-arrestin luminescence, antagonist mode; active compounds read low.
Method in brief: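 Cells expressing the human receptor were seeded at 1500 cells/well, incubated overnight at 37 degrees C in 5% CO2, then exposed to library compounds with dopamine controls for 90 minutes at 37 degrees C before luminescent detection.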
% is scaled to controls: 0 for no effect and ±100 for the full control effect.

D(3) dopamine receptor (Homo sapiens), sequence (P35462 whole entry, looked up): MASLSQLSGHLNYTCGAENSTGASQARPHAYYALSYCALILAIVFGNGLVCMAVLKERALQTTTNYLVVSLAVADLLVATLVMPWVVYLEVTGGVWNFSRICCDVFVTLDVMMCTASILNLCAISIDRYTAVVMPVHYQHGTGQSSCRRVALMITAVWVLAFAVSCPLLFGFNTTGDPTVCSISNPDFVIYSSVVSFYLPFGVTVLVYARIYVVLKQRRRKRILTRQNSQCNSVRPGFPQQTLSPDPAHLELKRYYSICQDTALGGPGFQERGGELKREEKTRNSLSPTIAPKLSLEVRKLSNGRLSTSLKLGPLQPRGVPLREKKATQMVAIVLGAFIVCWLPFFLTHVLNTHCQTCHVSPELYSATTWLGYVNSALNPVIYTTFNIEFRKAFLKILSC

SMILES	max response, negative = inhibition
CN1OC[C@@H]2CN(S(=O)(=O)c3cccc4ccccc34)[C@H](c3ccc(N4CCCCC4)cc3)C[C@@H]21	0%
COC(=O)C1(C(=O)OC)C[C@H](c2ccccc2)N(Cc2ccccc2OC)[C@@H]1c1ccccc1	-25.4%
CC(=O)c1cc2c(cc1NC(=O)CN1CCCCCC1)OCO2	-65% (active)
COc1ccccc1CC1(C)C(=O)Nc2ccc(OC(F)(F)F)cc21 (stereo not drawn)	-16.9%
CCOc1ccccc1NC(=O)Nc1cc(OC)ccc1OC	-69.8% (active)
OC[C@H]1O[C@@H](c2nc(-c3nc(-c4ccc(F)cc4)no3)cs2)[C@H](O)[C@@H](O)[C@H]1O	0%
COc1ccc(C(C#N)=C2C=CC(=NO)c3ccccc32)cc1	-54% (active)
CC(OC(=O)c1ccc(NC(=O)CC#N)cc1)C(=O)Nc1ccc(S(=O)(=O)N2CCCC2)cc1 (stereo not drawn)	2.56%
Cc1ccc(NC(=O)C2CCCN2S(=O)(=O)c2cccc3cccnc23)c(C)c1 (stereo not drawn)	9.44%
O=C(c1ccc(Cl)cc1)c1ccc(OCC(O)CN2CCCCC2)cc1 (stereo not drawn)	-2.74%
COc1ccc(C(CNC(=O)c2cccc(NS(=O)(=O)c3ccc(C)c(F)c3)c2)N2CCCC2)cc1 (stereo not drawn)	-55.7% (active)
O=C(Nc1ccccc1)Oc1cccc2cccnc12	-27.7%
COc1ccc(Nc2cc(=O)oc3ccccc23)cc1	-15.7%
O=C(NCc1ccc2c(c1)OCO2)c1cc2c(s1)CS(=O)(=O)C2	-163% (active)
O=C(/C=C\c1ccc2c(c1)OCO2)NC1(C(=O)Nc2ccc3c(c2)OCCO3)CCCCC1	-59.6% (active)
COc1ccc(NC(=O)N2CCC(Cc3ccccc3)CC2)cc1	-18%
O=Nc1c(O)cc(O)c2ccccc12	9%
COc1ccc(C(C)(O)c2nc(-c3ccc(C)c(C)c3)cs2)cc1 (stereo not drawn)	-20.6%
Cc1cc(NC(=O)c2ccc(F)cc2)ccc1NC(=O)c1ccco1	-99.6% (active)
CN1OC[C@@H]2CN(S(=O)(=O)c3cccc(C(F)(F)F)c3)[C@H](c3ccc(-c4cc5ccccc5o4)cc3)C[C@@H]21	-12%
Cc1nc2ccc(C(=O)N/N=C/c3ccc(O)cc3)cc2[nH]1	-78.1% (active)
Fc1ccccc1OCCCCn1cncn1	2.5%
c1ccc(CNCc2ccc(CNCc3ccccc3)cc2)cc1	-21.6%
CC1(C(=O)NCCc2c[nH]c3ccccc23)C=CC2(CCCCC2)N1C(=O)c1ccccc1 (stereo not drawn)	45.7%

SMILES	max response, negative = inhibition
COc1ccc(NC(=S)N2CCC(NC(=O)c3cccc(F)c3)CC2)cc1	-3.67%
CC1CC(C)CN(C/C=C/c2ccccc2[N+](=O)[O-])C1 (stereo not drawn)	-73.4% (active)
O=C(NCc1ccccc1)C1c2ccccc2OCC(=O)N1C1CC1 (stereo not drawn)	3.07%
CC(=NNC(N)=O)C1CC2CCC1CC2 (stereo not drawn)	16.7%
S=C1Nc2cc(Cl)ccc2Sc2ccccc21	4.03%
COC(=O)C(Cc1c[nH]c2ccccc12)NC(=O)CCNC(=O)c1ccco1 (stereo not drawn)	40%
COc1ccc(-n2cc(CN(C)Cc3n[nH]c(=O)[nH]3)c(-c3cccc(F)c3)n2)cc1	0.876%
C=CCN1CCN(c2ccncc2S(=O)(=O)N2CCN(C)CC2)CC1	26.6%
O=C(CN1CCOc2ccccc21)N1CCC(Cc2ccccc2)CC1	0%
CC1(C)OC(=O)C2=C(C[C@@H](C3CC3)O[C@H]2CCc2cccc(Cl)c2)O1	12.7%
N#Cc1c(-c2cccs2)nc(SCC(=O)c2ccc(Br)cc2)[nH]c1=O	4.64%
CC1Cc2[nH][nH]c(=O)c2C(C2CCCC2)O1 (stereo not drawn)	0%
CC(=O)OC[C@@H]1CN(Cc2ccccc2)C[C@H](n2cnc3c(NCc4ccco4)ncnc32)O1	14.6%
FC(F)(F)Oc1ccccc1C(c1nnnn1C1CCCCC1)N1CCN(C/C=C/c2ccccc2)CC1 (stereo not drawn)	-77.9% (active)
O=C(CC(CC(=O)c1ccccc1)c1ccco1)c1ccccc1	11.4%
Cc1ccc(S(=O)(=O)N2[C@@H](Cc3ccccc3)CO[C@H]2CC(=O)OCc2ccccc2)cc1	-24.9%
C/C(=N\NC(=O)Cc1ccc(Cl)cc1)c1ccccn1	-93.2% (active)
COc1cccc(NC(=O)C2(C)CCN2C(=O)CCC2CCCC2)c1 (stereo not drawn)	1.34%
COc1cccc(C2=CC(=O)C[C@H](c3ccc(F)cc3)C2)c1OC	-8.44%
CCOc1ccc(C(=O)NC2CCN(S(=O)(=O)CC)CC2)cc1	8.12%
Cc1sc2nc(-c3ccccc3F)oc(=O)c2c1C	0%
COc1ccc(Cl)cc1-c1cc(C(=O)Nc2cc(OC)c(OC)c(OC)c2)[nH]n1	106%
CCOc1cc(CNn2c(C)nnc2SCC(=O)NC(C)(C)C)ccc1OCC(=O)NC(C)(C)C	4.21%
Cc1cc([N+](=O)[O-])c(NC2CCCCC2)c([N+](=O)[O-])c1	-7.91%

SMILES	max response, negative = inhibition
O=C(NCc1ccc(F)cc1)c1cc(C2CCCCN2C(=O)c2ccccn2)on1 (stereo not drawn)	-10.1%
CCN1CCCC1CNC(=O)c1ccc2c(c1)NC(=O)/C(=C\c1ccccc1F)S2 (stereo not drawn)	-21.4%
COC(=O)[C@@]12C[C@@H](CC(=O)NCc3cccc(C(F)(F)F)c3)C(=O)N(Cc3ccco3)C1=CCC(C)(C)C2	-1.5%
C=CCNC(=S)N1CCc2[nH]c3ccccc3c2C1	-14.7%
CCN1CC=C2C(C#N)=C(N)C(C#N)(C#N)[C@H](c3ccoc3)[C@H]2C1	-11.8%
COC(=O)C[C@H]1C=C[C@H](NC(=O)c2ccc(F)cc2)[C@@H](CO)O1	0%
Cc1ccc(S(=O)(=O)N(CCc2ccccc2)c2ccc3c(c2)C2CC3CCN2C(=O)OCc2ccccc2)cc1 (stereo not drawn)	0%
CCOc1ccc(NS(=O)(=O)c2ccc(C(=O)NCC(c3ccccc3OC)N3CCCC3)cc2)cc1 (stereo not drawn)	-13.6%
Cn1c(C(=O)N2CCC(C(N)=O)CC2)cc2c(=O)n(C)c3ccccc3c21	0%
Cc1cc(C)c(S(=O)(=O)NN=C2c3ccccc3[C@H]3Cc4csc[n+]4[C@@H]23)c(C)c1	8.56%
COc1ccc(-c2cc3nc(NCCOc4ccccc4)ccn3n2)cc1	35.5%
COc1ccc(NC(=O)C(c2ccncc2)n2c(=O)c(-c3cc4ccccc4[nH]3)nc3ccccc32)cc1 (stereo not drawn)	12.2%
O=C(/C(=C/c1cccc(Cl)c1)c1nc2ccccc2[nH]1)c1ccccc1	-87.4% (active)
O=C(NCC(F)(F)F)c1ccc(S(=O)(=O)NCCc2ccc3c(c2)OCCO3)cc1	18.6%
CC1(C(=O)NS(=O)(=O)c2ccc(C#N)cc2)CCN1C(=O)c1ccc(C2CCCCC2)cc1 (stereo not drawn)	-14.3%
CCOC(=O)N1CCN(S(=O)(=O)c2ccc(OC)cc2)CC1	3.43%
CCc1ccc2c(c1)C1(NN=C(c3ccccc3)S1)C(=O)N2 (stereo not drawn)	-60.6% (active)
COc1cc(NC(=O)NCC2CCN(Cc3ccc(C)cc3)CC2)cc(OC)c1OC	-16.2%
CCC(C(=O)NC(C)(C)C)n1c(-c2ccccc2)nc2ccccc21 (stereo not drawn)	0.73%
CCOc1ccc(CCN2C(=O)c3cccnc3C2=O)cc1OCC	-22%
COc1cccc(CNc2nc3cc(-c4csc5ccccc45)sc3c(=O)n2C)c1	6.45%
O=S1(=O)CC(N2CCN(CCO)CC2)CN1C1CCCC1 (stereo not drawn)	8.42%
COc1ccc(-c2ccc(C(=O)NCCN3CCOCC3)c3occc23)c(C)c1	-78.2% (active)
CN(CC(=O)NC1CCCCC1)S(=O)(=O)c1ccc(Br)s1	-7.06%

SMILES	max response, negative = inhibition
O=[N+]([O-])c1ccc(C(S(=O)(=O)Cc2ccccc2)S(=O)(=O)Cc2ccccc2)cc1	-9.27%
O=S1(=O)CC(N2CCC(Cc3ccccc3)CC2)CN1Cc1ccccc1 (stereo not drawn)	-2.05%
Cc1ccc(S(=O)(=O)N2CC3C(=O)C[C@@H](c4ccccc4Cl)N(S(=O)(=O)c4ccc(C)cc4)C3CC2c2ccccc2)cc1 (stereo partly drawn)	9.92%
O=c1[nH][nH]c(C(F)(F)F)c1C=NCc1ccccc1Cl	-70.6% (active)
C=CCN(CC=C)CCOc1ccccc1[N+](=O)[O-]	-52.4% (active)
CSc1ncccc1C(=O)NCC(c1ccco1)N1CCCCC1 (stereo not drawn)	9.6%
Brc1ccc(CN2CC[C@H]3C=CCc4cccc(c43)C2)cc1	-107% (active)
CC(NS(=O)(=O)c1ccc(Cl)cc1)C(=O)Nc1ccc2c(c1)OCCO2 (stereo not drawn)	-3.02%
O=C(O)c1ccc(NS(=O)(=O)c2cccc3nsnc23)cc1	-88.2% (active)
CCNC(=O)C1(C)CCCN(Cc2noc(-c3ccccc3OC)n2)C1 (stereo not drawn)	23.6%
CCN(c1ccccc1)S(=O)(=O)c1cc(C(=O)NCc2ccccn2)ccc1C	4.76%
O=[N+]([O-])c1ccccc1OCCCCN1CCCCC1	-89.3% (active)
CNc1ccc([N+](=O)[O-])cc1C(=O)O	-6.53%
Cc1nc2c(OCc3cccc(Cl)c3)cccn2c1N(C)CC1CC1	-0.943%
COc1ccc(C(=O)N2CCC(C(=O)Nc3ccc(C)cc3)CC2)cc1	9.09%
CNCC(O)CN1CCN(c2ccccc2OC)CC1 (stereo not drawn)	4.65%
COc1ccccc1/C=C/C=N/n1c(-c2ccc(Cl)cc2Cl)n[nH]c1=S	13.4%
C#Cc1cc(N2CCN(C(=O)c3ccoc3)CC2)n2nc(-c3cccc(Cl)c3)cc2n1	44.3%
O=S(=O)(c1cccc(C(F)(F)F)c1)N1c2ccccc2-n2cccc2C1c1cccnc1 (stereo not drawn)	9.86%
NC(=S)NN=Cc1ccc(OC(=O)COc2cc(Cl)c(Cl)cc2Cl)cn1	0.559%
CC(=O)Nc1ccc(OCC(O)CN2CCN(c3ccccc3Cl)CC2)cc1 (stereo not drawn)	-66.4% (active)

From PubChem BioAssay AID652054 (National Center for Advancing Translational Sciences (NCATS), 2013)
